Screening results from PubChem.
Tau fibril ThT – inhibitors of human tau fibril formation, thioflavin T binding | P10636 | recombinant tau K18 P301L, heparin-induced fibrillization, ThT fluorescence | Potency, µM (top dose mostly 57.4 µM), inactives show top-dose activity, negative = inhibition, most hits filed as inhibitors | actives 2.1% (n = 270,000) | AID 1460; also: nearly all actives have a fitted effect of over 55% in size
Target sequence (P10636 561-689 P618L limits assumed): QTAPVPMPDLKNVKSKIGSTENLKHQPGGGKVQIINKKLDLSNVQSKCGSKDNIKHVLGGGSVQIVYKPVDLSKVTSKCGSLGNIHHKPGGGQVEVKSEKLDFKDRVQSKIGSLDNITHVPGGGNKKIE
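Using a mix of unlabeled (15 uM) and Alexa 594-labeled (0.24 uM) tau K18 P301L, heparin-triggered fibrillization over 6 hr at 37 C was scored by ThT fluorescence.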
Tau fluor cs – counter-screen for tau fibril formation inhibitors. tau K18 P301L (four-repeat tau fragment) Alexa594 fluorescence, heparin fibrillization. actives 0.93% (n = 280,000). Potency, µM (top dose mostly 57.7 µM), for inactives: at the top dose activity change, negative = decrease. AID 1463; also: nearly all actives have a fitted effect of over 55% in size
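Human K18 P301L tau (15 uM unlabeled plus 0.24 uM Alexa 594-labeled, final) in 100 mM sodium acetate pH 7 was mixed with compound and 20 uM heparin and incubated 6 hr at 37 C.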
TR SRC2 fluor cs – Texas Red fluorescence interference in TRb-SRC2 counter-screen | Potency, µM (titrated, usually from 106 µM), for inactives: top-dose fluorescence change, negative = quenching | TRb/SRC2 Texas Red total fluorescence interference | actives 0.29% (n = 280,000); active = well fitted curve in either direction with a large enough effect; inconclusive = small, poorly fitted or top-dose-only effect
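Human TRb ligand-binding domain at 0.6 uM with 20 nM Texas Red SRC2 peptide in Tris buffer containing 1 uM T3 and 5% DMSO, incubated with compound 5 h at ambient temperature. Total fluorescence (555/632 nm) calculated as parallel + 2 × perpendicular.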
Tau fibril FP – inhibitors of human tau fibril formation; actives 0.39% (n = 280,000); K18 P301L tau heparin fibrillization, Alexa594 FP, 6 h; Potency, µM (titrated, usually from 57.7 µM), for the others: top-dose activity, negative = inhibition, actives largely listed as inhibitors; also: nearly all actives have a fitted effect of over 55% in size
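Human tau K18 […] P301L fragment, 15 uM unlabeled plus 0.24 uM Alexa 594-labeled tau (final), with compound and 20 uM heparin in 100 mM sodium acetate pH 7; 6 hr at 37 C, then Alexa 594 FP read.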
RGS12 GoLoco inh – RGS12 GoLoco-Gai1 interaction inhibition; Potency, µM (series often up to 61.6 µM), inactives show at the top dose activity, negative = inhibition, actives largely listed as inhibitors; Gai1:RGS12 GoLoco peptide FP, rhodamine, 10 min; P63096; actives 0.44% (n = 230,000); active = well fitted inhibition curve with a large enough effect, not every such curve was filed as active; inactive = no such curve, though single readings can be large or run the other way; also: nearly all actives have a fitted effect of over 30% in size
TRb SRC2 PPI – TRbeta-SRC2 interaction inhibition; P10828; TRbeta-SRC2 peptide binding, fluorescence polarization; receptor liganded with 1 µM T3; Potency, µM (highest dose often 106 µM), without a hit: top-dose activity change, negative = inhibition, hits mostly inhibitors; actives 0.065% (n = 280,000);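 also: plate controls were bound peptide for no effect and peptide without receptor for full effect; nearly all actives have a fitted effect of over 50% in size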
Target sequence (P10828 whole entry, looked up): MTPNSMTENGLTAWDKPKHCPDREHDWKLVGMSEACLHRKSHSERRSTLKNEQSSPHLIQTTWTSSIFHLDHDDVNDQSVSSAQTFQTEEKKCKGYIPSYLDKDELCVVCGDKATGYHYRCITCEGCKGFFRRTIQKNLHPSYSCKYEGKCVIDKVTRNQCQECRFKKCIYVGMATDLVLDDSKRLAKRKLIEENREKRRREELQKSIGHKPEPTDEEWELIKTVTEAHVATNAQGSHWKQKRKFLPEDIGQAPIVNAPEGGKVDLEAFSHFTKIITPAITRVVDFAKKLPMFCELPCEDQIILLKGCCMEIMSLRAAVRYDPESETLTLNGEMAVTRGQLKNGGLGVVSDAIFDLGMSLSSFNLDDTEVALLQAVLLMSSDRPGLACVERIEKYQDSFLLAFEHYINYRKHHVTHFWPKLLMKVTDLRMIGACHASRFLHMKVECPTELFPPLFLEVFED
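Each compound concentration gave % activity, normalized to unbound and bound Texas Red SRC2 controls, from polarization read after 5 hr ambient incubation with T3-loaded human TRb LBD.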
Active calls of the source: *; ? = inconclusive; . = not tested or not shown; ! = not confirmed by another sample; [ ] = another dose, or the depositor's remark. Hits are enriched below; roughly 3.2% of the tested compounds scored in any of these assays. Unless noted, calls follow the shape of the dose curve; as a rule, active = well fitted curve in the direction sought with a large enough effect; inconclusive = small, poorly fitted or top-dose-only effect, or another doubt; inactive = no such curve, though single readings can be large; an effect the other way counts as inactive or inconclusive. Unless noted, % is scaled to controls: 0 for no effect and ±100 for the full control effect; potency is read from the fitted curve at half-maximal effect.

SMILES | Tau fibril ThT | Tau fluor cs | TR SRC2 fluor cs | Tau fibril FP | RGS12 GoLoco inh | TRb SRC2 PPI
O=C1/C(=C/c2ccccc2[N+](=O)[O-])COc2ccccc21 | 12.6µM* | ? | -0.5% | ? | 0.6% | 3.8%
COc1cc(OC)c(NC(=O)c2c3c(nc4ccccc24)C(=O)N(C2CCCCC2)C3)cc1Cl | ? | 6.6% | 1.5% | 10.7% | . | -1.5%
Cc1ccc(NC(=O)Cn2cc(S(=O)(=O)N3CCN(c4ccccc4F)CC3)c3ccccc3c2=O)cc1F | -4.0% | -28.8% | 0.2% | 14.1µM* | . | 2.1%
CCOC(=O)C1=C(C)n2c(s/c(=C3\C(=O)Nc4ccccc43)c2=O)=NC1c1ccc(OC)cc1 (configuration not stated) | 15.8µM* | ? | -2.4% | ? | -4.9% | -1.0%
CC(=O)[C@@H]1[C@H]2[C@H](C(=O)[C@H]3OC[C@@H]2O3)[C@H]2C=Cc3ccccc3N21 | 15.8µM* | ? | 35.5µM*[fluorescent] | ? | 10.2% | 6.4%
Cc1ccc2oc(C(=O)Nc3ccc(S(=O)(=O)N(C)c4ccccc4)cc3)cc(=O)c2c1 | -5.8% | ? | 100µM*[quencher] | ? | . | -10.1%
CCOC(=O)c1ccccc1NC(=O)CSc1nnnn1C1CCCCC1 | 14.1µM* | ? | 1.0% | ? | . | -1.0%
O=[N+]([O-])c1ccc(C(=S)N2CCN(c3ccc(F)cc3)CC2)cc1 | ? | -28.2% | 0.4% | -0.9% | 0.3% | 2.5%
Clc1cccc(Cl)c1/C=N\Nc1nccs1 | 5.5% | -0.1% | 4.6% | 3.7% | 61.1% | 9.5%
CC(=O)Nc1ccc(Nc2ncnc(N)c2[N+](=O)[O-])cc1 | -8.7% | 10.8% | 0.9% | -2.0% | 22.2% | 4.9%
COc1ccc2c(c1)OC/C(=C/c1ccc(OC)c(OC)c1)C2=O | 11.2µM* | ? | 1.6% | -5.9% | 3.8% | -8.9%
COCC(=O)N1CCc2nc(-c3ccccc3)c3c(c2C1)CO[C@@H](C)C3 | 0.0%[11.5 µM] | -4.1%[11.6 µM] | -14.6%[11.2 µM] | -0.1%[11.6 µM] | 5.6%[14.2 µM] | 3.2%[11.2 µM]
Cc1cccc2cc3c(N)c(C(=O)N4CCc5ccccc54)sc3nc12 | 4.47µM* | ? | -0.5% | ? | -22.9% | -3.0%
CCN1CCN(CCCNC(=O)Cn2c(-c3cccs3)cc3cc(F)ccc32)CC1 | -3.6% | -6.5% | 141µM*[quencher] | -1.7% | . | ?
COC/C=C/C1=CC2=CC(=O)C(C)(OC(=O)c3cnc4ccccc4n3)C(=O)C2=CN1CCc1ccccn1 (configuration not stated) | -3.8%[11.5 µM] | -12.1%[11.6 µM] | -1.5%[11.2 µM] | 1.2%[11.6 µM] | -0.5%[14.2 µM] | 3.3%[11.2 µM]
Cc1ccc(NC(=S)NC(=O)c2ccc(-c3ccc(Cl)cc3)o2)c(O)c1 | 11.0% | 5.2% | 1.5% | 9.3% | 24.7% | 3.8%
CCOC(CNC(=O)c1ccc(N2CCc3ccccc32)c([N+](=O)[O-])c1)OCC | 12.6µM* | ? | -1.4% | ? | 2.9% | -3.6%
O=C(c1cc2ccccc2o1)N1CCN=C1SCc1cccnc1 | -17.7% | -13.9% | 0.1% | 2.2% | 18.3% | 1.2%
CCN1C=C(Cc2ccc(F)cc2)C2=C(C1)C(c1ccc(F)cc1)C(C#N)=C(N)O2 (configuration not stated) | ? | -24.4% | 18.3% | -11.2% | 76.4% | -25.6%
O=C(Nc1ccc(N2CCN(c3ccc(C(F)(F)F)cn3)CC2)nc1)c1cccs1 | ? | ? | -0.5% | -2.6% | 95.5% | 2.6%
C[C@H](NC(=O)[C@@H](N)Cc1ccc(O)cc1)C(=O)NCC(=O)N[C@H]1CSSC[C@@H](C(=O)O)NC(=O)[C@H](CO)NC(=O)[C@H]([C@@H](C)O)NC(=O)[C@H](Cc2ccccc2)NC(=O)[C@H]([C@@H](C)O)NC(=O)[C@H](CCCCN)NC(=O)[C@H](Cc2c[nH]c3ccccc23)NC(=O)[C@H](Cc2ccccc2)NC(=O)[C@H](Cc2ccccc2)NC(=O)[C@H](CC(N)=O)NC(=O)[C@H](CCCCN)NC1=O | . | . | 2.6% | . | . | 0.6%
C[n+]1ccccc1/C=N/O | 3.1% | -0.1% | -1.9% | 1.5% | -0.6% | -5.5%
O=C(CSc1nc(-c2ccc(F)cc2)[nH]c1-c1ccc(F)cc1)Nc1ccc2c(c1)OCCO2 | ? | 8.91µM*[quencher] | -1.9% | -13.8% | . | 1.9%
O=C1C=C(Nc2ccccc2)C(=O)c2ccccc21 | ? | -22.5% | 0.0% | 3.7% | 43.4% | 9.6%
Oc1c(/C=C/C=C/C=Nc2ccccc2)sc(=S)n1Cc1ccccc1 | 1.78µM* | ? | 5.0% | ? | -96.7% | 10.9%
SMILES | Tau fibril ThT | Tau fluor cs | TR SRC2 fluor cs | Tau fibril FP | RGS12 GoLoco inh | TRb SRC2 PPI
CCN(CC)C(=O)c1ccc(Nc2nnc(-c3ccc(C)c(S(=O)(=O)NC)c3)c3ccccc23)cc1 | 1.5% | -13.3% | -22.5% | -10.1% | . | -1.3%
COc1ccccc1NC1=C(NC(C)=O)C(=O)c2ccccc2C1=O | 20µM* | -29.0% | -3.4% | ? | -8.9% | 6.5%
O=C(O)c1cc2cc(Cc3cccnc3)ccc2o1 | -0.4% | -1.4% | 0.8% | -1.4% | 28.2µM*! | 5.3%
CC(C)(C)C(=O)[C@H](C(c1ccccc1)N1CCOCC1)N1CCOCC1 (some centres not stated) | . | . | . | . | 5.2%[14.2 µM] | .
COC(=O)[C@@]1(C)C=C[C@@H](Cc2ccccc2)N1C(=O)c1ccccc1 | -3.9% | -4.7% | -1.9% | 7.0% | 1.6% | 5.6%
COCCNC(=O)Cn1c(-c2cccs2)cc2cc(Cl)ccc21 | 1.4% | -4.2% | 126µM*[quencher] | 2.3% | . | -19.8%
COc1ccc(N=C2O/C(=C/c3sc(=S)n(CC4CCCO4)c3O)N=C2C#N)cc1 (configuration not stated) | 10µM* | 12.6µM*[quencher] | 5.4% | -11.8% | 256.7% | 10.1%
C[C@H]([C@H](C)N1CC(=O)NC(=O)C1)N1CC(=O)NC(=O)C1 | ? | -18.2% | -0.3% | ? | -14.4% | -0.5%
COC(=O)[C@@]1(C)CCC[C@@]2(C)c3ccc(O)c(C(C)C)c3CCC21 (some centres not stated) | ? | 15.8µM*[quencher] | -1.9% | -10.5% | 2.4% | 6.2%
